AC50 and outcome data for 5 compounds are collected here from PubChem BioAssay (EPA / NIEHS).

What is called AC50 is the concentration at which the activity in the assay is half-maximal.

Read-out in assay [1]: Interferon-gamma inducible Protein 10 (IP10), CXCL10 (gene 3627)
Kind of assay: BSK_hDFCGF_IP10: BioMAP Diversity Plus: hDFCGF Assay for Interferon-gamma inducible Protein 10 (IP10) Biomarker Activity (AID 2283053). The conditions noted are these: primary human foreskin fibroblasts; actives raise or lower the signal. A digest of the protocol: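 Primary foreskin fibroblasts, human; 24 h compound exposure; IP-10 by ELISA; bidirectional fit vs DMSO.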

Read-out in assay [2]: Urokinase-type plasminogen activator receptor (uPAR), PLAUR (gene 5329)
As to the kind of experiment: BSK_CASM3C_uPAR: BioMAP Diversity Plus: CASM3C Assay for Urokinase-type plasminogen activator receptor (uPAR) Biomarker Activity (AID 2283054).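 Also: cell-surface uPAR protein level quantified by ELISA.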 The following applies: primary human coronary artery smooth muscle cells; actives raise or lower the signal.

Read-out in assay [3]: Vascular cell adhesion molecule 1 (VCAM1), VCAM1 (gene 7412)
As to the kind of experiment: BSK_CASM3C_VCAM1: BioMAP Diversity Plus: CASM3C Assay for Vascular cell adhesion molecule 1 (VCAM1) Biomarker Activity (AID 2283055).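 Also: VCAM-1 protein level quantified by ELISA on the cells.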 The conditions noted are these: primary human coronary artery smooth muscle cells; actives raise or lower the signal.

Read-out in assay [4]: Epidermal growth factor receptor (EGFR), EGFR (gene 1956)
Kind of assay: BSK_hDFCGF_EGFR: BioMAP Diversity Plus: hDFCGF Assay for Epidermal growth factor receptor (EGFR) Biomarker Activity (AID 2283057). The following applies: primary human foreskin fibroblasts; actives raise or lower the signal. A digest of the protocol:
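hDFCGF system, primary human foreskin fibroblasts; compound 24 h; EGFR measured by ELISA; DMSO = negative control/baseline; bidirectional fitting.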

Read-out in assay [5]: Interleukin-8 (IL8), CXCL8 (gene 3576)
As to the kind of experiment: BSK_hDFCGF_IL8: BioMAP Diversity Plus: hDFCGF Assay for Interleukin-8 (IL8) Biomarker Activity (AID 2283058). The conditions noted are these: primary human foreskin fibroblasts; actives raise or lower the signal. A digest of the protocol: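 Primary human foreskin fibroblasts (hDFCGF system) dosed with chemical; IL-8 measured by ELISA 24 hours later. Bidirectional curve fitting relative to DMSO baseline; cytotoxicity tracked in parallel cultures by SRB total protein staining.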

A short description of assay [6]: BSK_hDFCGF_Proliferation: Cell Proliferation Assessment in the BioMAP Diversity Plus: hDFCGF Assay (AID 2283059).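 Also: curves fitted for both rise and fall of signal versus DMSO baseline.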 The following applies: primary human foreskin fibroblasts. A digest of the protocol:
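Primary human foreskin fibroblasts, sub-confluent; […]; 10% TCA fix, 0.1% SRB stain, A560 total protein. Gain/loss fitted bidirectionally vs DMSO control.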

Read-out in assay [7]: Macrophage colony-stimulating factor (MCSF), CSF1 (gene 1435)
Kind of assay: BSK_hDFCGF_MCSF: BioMAP Diversity Plus: hDFCGF Assay for Macrophage colony-stimulating factor (MCSF) Biomarker Activity (AID 2283060). The conditions noted are these: primary human foreskin fibroblasts; actives raise or lower the signal. A digest of the protocol:
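Human foreskin fibroblast primary cultures; M-CSF measured by ELISA 24 hours after chemical dosing. Bidirectional fitting relative to DMSO, with overt cytotoxicity tracked by parallel SRB total-protein staining (0.1% SRB, 10% TCA fixation, 560 nm).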

The nature of assay [8]: BSK_hDFCGF_SRB: Viability Assessment in the BioMAP Diversity Plus: hDFCGF Assay (AID 2283061).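 Also: cells exposed to compound for 24 h before the read.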 The following applies: primary human foreskin fibroblasts. A digest of the protocol: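 Human foreskin fibroblasts in 96-well plates were treated 24 h. Total protein was measured by 0.1% SRB staining after 10% TCA fixation, read at 560 nm. Data were fitted bidirectionally against DMSO.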

Read-out in assay [9]: TIMP metallopeptidase inhibitor 1 (TIMP1), TIMP1 (gene 7076)
As to the kind of experiment: BSK_hDFCGF_TIMP1: BioMAP Diversity Plus: hDFCGF Assay for TIMP metallopeptidase inhibitor 1 (TIMP1) Biomarker Activity (AID 2283062). The following applies: primary human foreskin fibroblasts; actives raise or lower the signal. A digest of the protocol:
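Human foreskin fibroblast primary cultures dosed for 24 h; secreted/surface TIMP-1 quantified by ELISA. Bidirectional curve fitting against DMSO baseline; cytotoxicity tracked in parallel cultures by SRB total-protein staining.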

Read-out in assay [10]: Monokine induced gamma interferon (MIG), CXCL9 (gene 4283)
As to the kind of experiment: BSK_hDFCGF_MIG: BioMAP Diversity Plus: hDFCGF Assay for Monokine induced gamma interferon (MIG) Biomarker Activity (AID 2283063). The following applies: primary human foreskin fibroblasts; actives raise or lower the signal. A digest of the protocol: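 MIG/CXCL9 measured by ELISA 24 h after dosing primary human skin fibroblasts. Activity fitted in both directions against DMSO controls. Cytotoxicity was checked in parallel cultures by SRB staining read at 560 nm.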

Read-out in assay [11]: Matrix Metallopeptidase 1 (MMP1), MMP1 (gene 4312)
As to the kind of experiment: BSK_hDFCGF_MMP1: BioMAP Diversity Plus: hDFCGF Assay for Matrix Metallopeptidase 1 (MMP1) Biomarker Activity (AID 2283064). The following applies: primary human foreskin fibroblasts; actives raise or lower the signal. A digest of the protocol:
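Primary human foreskin fibroblasts in the hDFCGF system were dosed with test chemical, and MMP1 was measured by ELISA 24 h later. Values come from bidirectional curve fitting against the DMSO baseline.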

Read-out in assay [12]: Vascular cell adhesion molecule 1 (VCAM1), VCAM1 (gene 7412)
Kind of assay: BSK_hDFCGF_VCAM1: BioMAP Diversity Plus: hDFCGF Assay for Vascular cell adhesion molecule 1 (VCAM1) Biomarker Activity (AID 2283065).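 As to AC50: VCAM-1 protein level quantified by ELISA after 24 h chemical exposure.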 The conditions noted are these: primary human foreskin fibroblasts; actives raise or lower the signal. A digest of the protocol: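 Human foreskin fibroblast primary cells dosed with chemical, VCAM-1 measured by ELISA at 24 h. Bidirectional curve fitting relative to DMSO as negative control/baseline.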

Read-out in assay [13]: Plasminogen activator inhibitor-1 (PAI1), SERPINE1 (gene 5054)
Kind of assay: BSK_hDFCGF_PAI1: BioMAP Diversity Plus: hDFCGF Assay for Plasminogen activator inhibitor-1 (PAI1) Biomarker Activity (AID 2283066). The conditions noted are these: primary human foreskin fibroblasts; actives raise or lower the signal. A digest of the protocol: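 Primary dermal fibroblasts (human foreskin), hDFCGF system; compound 24 h; PAI-1 by ELISA; bidirectional fit vs DMSO control.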

Read-out in assay [14]: Intercellular Adhesion Molecule 1 (ICAM1), ICAM1 (gene 3383)
Kind of assay: BSK_KF3CT_ICAM1: BioMAP Diversity Plus: KF3CT Assay for Intercellular Adhesion Molecule 1 (ICAM1) Biomarker Activity (AID 2283067). The following applies: primary human keratinocytes with fibroblasts; actives raise or lower the signal. A digest of the protocol:
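Human keratinocyte–foreskin fibroblast co-culture was treated for 24 h. Cell-surface ICAM-1 was quantified by ELISA, fitted bidirectionally relative to DMSO. Cytotoxicity was checked in parallel cultures by SRB total-protein staining.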

Assay [15] can be described thus: BSK_KF3CT_SRB: Viability Assessment in the BioMAP Diversity Plus: KF3CT Assay (AID 2283069).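 Also: total protein by sulforhodamine B staining as a cytotoxicity measure; read 24 h after compound addition.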 The conditions noted are these: primary human keratinocytes with fibroblasts. A digest of the protocol: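 Human primary keratinocyte plus foreskin fibroblast co-culture exposed to chemicals for 24 h. Total protein measured by 0.1% sulforhodamine B staining after 10% TCA fixation, read at 560 nm; bidirectional fitting versus DMSO baseline.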

Read-out in assay [16]: Interleukin-1 alpha (IL1a), IL1A (gene 3552)
As to the kind of experiment: BSK_KF3CT_IL1a: BioMAP Diversity Plus: KF3CT Assay for Interleukin-1 alpha (IL1a) Biomarker Activity (AID 2283070). The following applies: primary human keratinocytes with fibroblasts; actives raise or lower the signal. A digest of the protocol:
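Human keratinocyte plus foreskin fibroblast primary co-culture, sampled 24 h after chemical dosing. IL-1a measured by ELISA; responses fitted bidirectionally against DMSO baseline (negative control), so gain or loss of signal both count.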

Read-out in assay [17]: TIMP metallopeptidase inhibitor 2 (TIMP2), TIMP2 (gene 7077)
Kind of assay: BSK_KF3CT_TIMP2: BioMAP Diversity Plus: KF3CT Assay for TIMP metallopeptidase inhibitor 2 (TIMP2) Biomarker Activity (AID 2283071). The following applies: primary human keratinocytes with fibroblasts; actives raise or lower the signal. A digest of the protocol:
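Cells: human keratinocytes co-cultured with foreskin fibroblasts. Treat with chemical, 24 h. Measure TIMP-2 by ELISA; fit curves bidirectionally vs DMSO baseline.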

Read-out in assay [18]: Transforming growth factor beta 1 (TGFb1), TGFB1 (gene 7040)
Kind of assay: BSK_KF3CT_TGFb1: BioMAP Diversity Plus: KF3CT Assay for Transforming growth factor beta 1 (TGFb1) Biomarker Activity (AID 2283072). The conditions noted are these: primary human keratinocytes with fibroblasts; actives raise or lower the signal. A digest of the protocol:
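Primary human skin cells (keratinocytes, foreskin fibroblasts) were co-cultured, exposed to test chemical and sampled at 24 h. TGF-b1 levels were measured by ELISA and fitted bidirectionally relative to DMSO.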

Read-out in assay [19]: Interferon-gamma inducible Protein 10 (IP10), CXCL10 (gene 3627)
Kind of assay: BSK_KF3CT_IP10: BioMAP Diversity Plus: KF3CT Assay for Interferon-gamma inducible Protein 10 (IP10) Biomarker Activity (AID 2283068). The following applies: primary human keratinocytes with fibroblasts; actives raise or lower the signal. A digest of the protocol:
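In a primary skin co-culture of keratinocytes and fibroblasts, IP-10 is quantified by ELISA at 24 h after dosing. SRB staining of parallel wells monitors overt toxicity. Curves are fitted both directions against DMSO.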

Each structure is given as a SMILES string. The source made the active and inactive calls. The calls were made as follows: active = hit-call score of the fitted dose curve at least 0.9, where 1 is the maximum; inactive = score below 0.9.

On to `CC(C)(C)CC(C)(C)c1ccc(O)c(-n2nc3ccccc3n2)c1`, for which the AC50 in assay [1] is 14.6 µM (active); in assay [4], 14.2 µM (active); in assay [6], 6.71 µM (active); in assay [7], 5.47 µM (active); in [8], 9.39 µM (active); in assay [10] it was 7.74 µM (active). The AC50 in [12] was 15.8 µM (active); in assay [13] it was 11.3 µM (active). The result in assay [2], in assay [3], in assay [5], in [9], in [11] and in [14] was inactive. Besides, the result in [15], in [16], in [17] and in assay [18] was inactive.

With `O=c1c(-c2ccc(O)cc2)coc2cc(O)ccc12`, the outcome in assay [1], in assay [2], in assay [3], in [4], in assay [5] and in assay [6] was inactive. In addition, the result in assay [7], in assay [8], in [10], in assay [11], in assay [12] and in assay [13] was inactive. In addition, the outcome in assay [14], in [15], in assay [16], in assay [17] and in assay [18] was inactive.

For `NC(=O)N(O)[C@@H]1C=C[C@H](Oc2cccc(Oc3ccc(F)cc3)c2)C1`, the AC50 in assay [1] was 20 µM (active); in [6], 13.3 µM (active); in [7], 3.97 µM (active); in assay [12], 8.65 µM (active); in [19], 20 µM (active). Besides, the outcome in assay [2], in assay [3], in assay [4], in [5], in assay [8] and in assay [10] was inactive. Besides, the result in [11], in assay [13], in assay [14], in [15], in [16] and in assay [17] was inactive. Besides, the result in [18] was inactive.

With `CC(C)CCCCCCOC(=O)CCCCC(=O)OCCCCCCC(C)C`, the outcome in [1], in assay [2], in assay [3], in [4], in [5] and in assay [6] was inactive. The outcome in assay [7], in assay [8], in [10], in assay [11], in [12] and in assay [13] was inactive. For the same compound, the result in [14], in assay [19], in assay [15], in assay [16], in assay [17] and in [18] was inactive.

For `O=[N+]([O-])c1ccc(O)cc1`, the outcome in assay [1], in assay [2], in assay [3], in [4], in assay [5] and in assay [6] was inactive. The outcome in [7], in assay [8], in assay [10], in assay [11], in assay [12] and in assay [13] was inactive. Moreover, the result in assay [14], in [15], in assay [16], in [17] and in assay [18] was inactive.
